In PubChem BioAssay:

These compounds were tested on Chordin-like protein 2 (CHRDL2) (assay: compounds binding chordin-like 2 – biochemical, small-molecule microarray, 635 nm fluorescence, primary screen (AID 1126;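 further: printed compound slides probed with Chrdl2 protein at 4 µg/mL for 1 h at 4 C; score merges 667 nm emission intensity with signal to noise over three replicate slides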)). Conditions: fluorescence 635 nm, higher = more signal.

Row | SMILES | composite z-score
1 | CCN(CC)c1ccc(N2CC=CC34O[C@@H]5C=CCOC(=O)[C@@H]5[C@H]3C(=O)N(CCO)[C@@H]4C2=O)cc1 (stereo partly specified) | -1.83
2 | CCOC(=O)C1=CC[C@@H](c2ccccc2)N(S(=O)(=O)C[Si](C)(C)C)[C@H]1c1ccccc1 | 0.302
3 | CN(C)CCCC[C@@H]1NC(=O)[C@@H]2C[C@H](C(=O)NCc3ccc(F)cc3)[C@H](c3ccc(O)cc3)N2C1=O | 0.0978
4 | C=CCOC(=O)[C@H]1[C@@H]2C(=O)O[C@@H](c3ccccc3)[C@@H](c3ccccc3)N2[C@@H](c2ccc(OCCOC(=O)[C@@H]3C[C@@H]4C(=O)N[C@@H](CC(C)C)C(=O)N4[C@@H]3c3ccc(O)cc3)cc2)[C@]12C(=O)Nc1ccc(I)cc12 | 1.33
5 | COCCCNC(=O)[C@@H]1c2ccccc2C(=O)N(C2CCCCC2)[C@H]1c1ccc(CO)cc1 | -1.23
6 | CN(C)CCCC[C@@H]1NC(=O)[C@H]2C[C@@H](C(=O)NCc3ccc(F)cc3)[C@@H](c3ccc(O)cc3)N2C1=O | 1.13
7 | COc1ccc(C#Cc2ccc3c(c2)[C@]2(C(=O)N3)[C@H](C(=O)Nc3nc4ccccc4s3)[C@H]3C(=O)O[C@H](c4ccccc4)[C@H](c4ccccc4)N3[C@@H]2c2ccc(OCCO)cc2)cc1 | 0.254
8 | C=CCC(OC(C)=O)[C@@H]1[C@@H](N(Cc2ccc(-c3cccc(C(F)(F)F)c3)o2)C(=O)c2cccc3ccccc23)c2cc(OCCCO)ccc2N1C(=O)c1ccc2ccccc2n1 (stereo partly specified) | 0.328
9 | C[N+](C)(C)CCCC[C@@H]1NC(=O)[C@H]2C[C@@H](C(=O)NCCCCCNC(=O)CS)[C@@H](c3ccc(O)cc3)N2C1=O | 0.268
10 | C=CCC(OC(C)=O)[C@@H]1[C@@H](N(Cc2cccc3ccccc23)C(=O)c2cccc3ccccc23)c2cc(OCCCO)ccc2N1C(=O)Cc1ccc2ccccc2c1 (stereo partly specified) | 0.295
11 | COc1ccc(C(O)C2C=CC3C(=O)N(C)C(=O)C3N2Nc2ccc([N+](=O)[O-])cc2[N+](=O)[O-])cc1OCc1ccccc1 (stereo unspecified) | -0.599
12 | COCCOC(=O)N1C(=O)[C@@]2(c3cc(C#CCC(C(=O)OC)C(=O)OC)ccc31)[C@H](C(=O)N1CCc3cc(OC)c(OC)cc3C1)[C@H]1C(=O)O[C@H](c3ccccc3)[C@H](c3ccccc3)N1[C@@H]2c1ccc(O)cc1 | 1.05
13 | C=CCNC(=O)[C@@H]1[C@H]2C(=O)O[C@H](c3ccccc3)[C@H](c3ccccc3)N2[C@H](c2ccc(O)cc2)[C@@]12C(=O)Nc1ccc(C#CC3(O)CCCCCC3)cc12 | 0.227
14 | COCCOC(=O)N1C(=O)[C@@]2(c3ccccc31)[C@H](C(=O)N1CCCCCCC1)[C@H]1C(=O)O[C@H](c3ccccc3)[C@H](c3ccccc3)N1[C@@H]2c1ccc(O)cc1 | 1.41
15 | N#Cc1ccc(C(O)C2C=CC3C(=O)NC(=O)C3N2Nc2ccccn2)cc1 (stereo unspecified) | 0.31
16 | CC(C)C[C@H]1NC(=O)[C@@]23C(=O)N[C@@H](Cc4ccccc4)C2[C@H](C)[C@@]2(C)O[C@H]2C3/C=C/C/C=C\CNC(=O)[C@@H]2CCCN2C1=O (stereo partly specified) | 0.293
17 | CCCC[C@@H]1C[C@H]1[C@@H](NC(=O)Cc1ccccc1)c1ccc(Cl)cc1 | -1.01
18 | NC(=O)N1C(=O)C2C(C1=O)C1C=C(CCCO)C2C(c2ccc(CN3CCCC3)cc2)N1Cc1cccc(OC(F)(F)F)c1 (stereo unspecified) | 0.681
19 | CCOC(=O)C[C@H]1[C@H](OC(=O)c2ccc(C(=O)c3ccccc3)cc2)[C@@H](NC(=O)c2ccc3ccccc3c2)c2cc(OCCCO)ccc2N1C(=O)c1ccc2ccccc2n1 | 0.345
20 | O=C1NC(=O)C2C1C=CC(C(O)c1ccc(F)cc1)N2Nc1ccccn1 (stereo unspecified) | 0.317
21 | COc1ccc([Si](C)(C)[C@H]2[C@H](CC(=O)N3Cc4ccccc4C[C@H]3CO)O[C@@]3(C(=O)N(Cc4cccc(N5C(=O)c6cccc7cccc5c67)c4)c4ccccc43)[C@@H]2C)cc1 | 1.33
22 | COC(=O)[C@@]1(Cc2ccccc2)[C@@H]2[C@@H](CC(=O)[C@H]2CC(=O)C(=O)N(C)C)CN1C(=O)c1ccccc1 | -0.641
23 | COC(=O)[C@]1(CO)N=C(c2ccc(OCCCO)cc2)O[C@@H]1c1ccccc1CN=[N+]=[N-] | 0.265
24 | CC(C)CNC(=O)[C@@H]1c2ccccc2C(=O)N(C(C)C)[C@H]1c1ccc(CO)cc1 | 0.0021
25 | Cc1c(NC(=O)/C(C#N)=C/c2ccc(Cl)cc2)c(=O)n(-c2ccccc2)n1C | 0.122
26 | O=C1c2ccccc2[C@](Cc2ccccc2I)(C(=O)O)[C@H](c2ccc(CO)cc2)N1Cc1ccccc1 | -0.813
